Experimental data reported in the supplement of paper PMC8285479.
Structures can show the parent of a compound that is named as a salt. ± gives the standard deviation of the averaged measurements. In all, about 1,900 compounds were measured (“normalised cell viability (NPI; 0 = phenylarsine oxide control, 1 = DMSO control)”: median about 1, lowest 2% from about 0.039 on). This excerpt belongs to a sample that is enriched for the lowest values.

Tested on: NCI-H1944
Assay: normalised cell viability (NPI; 0 = phenylarsine oxide control, 1 = DMSO control) (fraction of DMSO control); NCI-H1944 is a non-small cell lung cancer line; higher = more viable cells (less compound toxicity)
Details: 6 days
[1] = glucocorticoid arm: hydrocortisone 2.75 uM co-treatment, compound 1 µM
[2] = glucocorticoid arm: hydrocortisone 2.75 uM co-treatment, compound 5 µM
[3] = glucocorticoid arm: hydrocortisone 2.75 uM pre-treated 2 days and continued, compound 1 µM
[4] = glucocorticoid arm: hydrocortisone 2.75 uM pre-treated 2 days and continued, compound 5 µM
[5] = glucocorticoid arm: vehicle, compound 1 µM
[6] = glucocorticoid arm: vehicle, compound 5 µM
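Further: CTB read-out in 384-well plates, triplicate wells, NPI normalised per plate against 1 µM phenylarsine oxide (0) and 0.1% DMSO (1) controls.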

COc1cc2c(cc1OC)-c1c/c(=N\c3c(C)cc(C)cc3C)n(C)c(=O)n1CC2 [Trequinsin hydrochloride]
normalised cell viability [1]: 1.03 ± 0.015
normalised cell viability [2]: 1.02 ± 0.022
normalised cell viability [3]: 0.908 ± 0.2
normalised cell viability [4]: 1.033 ± 0.0058
normalised cell viability [5]: 1.023 ± 0.0058
normalised cell viability [6]: 1.05 ± 0.035

CC(Cc1ccccc1)Nc1ncnc2c1ncn2C1OC(CO)C(O)C1O (stereo not drawn) [R(-)-N6-(2-Phenylisopropyl)adenosine]
normalised cell viability [1]: 0.998 ± 0.002
normalised cell viability [2]: 1.01 ± 0.018
normalised cell viability [3]: 0.9997 ± 0.0096
normalised cell viability [4]: 1.03 ± 0.031
normalised cell viability [5]: 1.013 ± 0.0058
normalised cell viability [6]: 1.02 ± 0.017

CC(=O)NC(C(=O)O)C(C)(C)SN=O (stereo not given) [S-Nitroso-N-acetylpenicillamine]
normalised cell viability [1]: 0.998 ± 0.014
normalised cell viability [2]: 1 ± 0.026
normalised cell viability [3]: 1.01 ± 0.011
normalised cell viability [4]: 0.987 ± 0.023
normalised cell viability [5]: 0.9937 ± 0.0011
normalised cell viability [6]: 0.9943 ± 0.0055

O=C1c2c(O)cc(O)cc2O[C@H](c2ccc(O)c(O)c2)[C@H]1O (racemic) [(±)-Taxifolin]
normalised cell viability [1]: 1.01 ± 0.013
normalised cell viability [2]: 0.995 ± 0.0078
normalised cell viability [3]: 1.02 ± 0.035
normalised cell viability [4]: 1.01 ± 0.012
normalised cell viability [5]: 1.017 ± 0.0058
normalised cell viability [6]: 1.017 ± 0.0058

CO[C@@]12[C@H](COC(N)=O)C3=C(C(=O)C(C)=C(N)C3=O)N1C[C@@H]1N[C@@H]12 [Mitomycin; Mitomycin C]
normalised cell viability [1]: 1 ± 0.013
normalised cell viability [2]: 0.00117 ± 0.0012
normalised cell viability [3]: 1.017 ± 0.0058
normalised cell viability [4]: 0.0028 ± 0.00069
normalised cell viability [5]: 0.9803 ± 0.0055
normalised cell viability [6]: 0.000408 ± 0.00038

O=C1c2c(O)ccc(O)c2C(=O)c2c(NCCNCCO)ccc(NCCNCCO)c21 [Mitoxantrone dihydrochloride]
normalised cell viability [1]: 0.00888 ± 0.0019
normalised cell viability [2]: 0.00352 ± 0.00052
normalised cell viability [3]: 0.145 ± 0.013
normalised cell viability [4]: 0.155 ± 0.0095
normalised cell viability [5]: 0.00324 ± 0.00091
normalised cell viability [6]: 0.00617 ± 0.003

O=C1c2c(O)ccc(O)c2C(=O)c2c(NCCNCCO)ccc(NCCNCCO)c21 [Mitoxantrone; Mitoxantrone dihydrochloride]
normalised cell viability [1]: 0.181 ± 0.0045
normalised cell viability [2]: 0.00493 ± 0.00072
normalised cell viability [3]: 0.65 ± 0.012
normalised cell viability [4]: 0.0166 ± 0.0015
normalised cell viability [5]: 0.0328 ± 0.004
normalised cell viability [6]: 0.00403 ± 0.00087

O=C1c2ccccc2C(=O)c2c(NCCc3ccc(O)cc3)ccc(NCCc3ccc(O)cc3)c21
normalised cell viability [1]: 1.01 ± 0.012
normalised cell viability [2]: 1.02 ± 0.038
normalised cell viability [3]: 1.01 ± 0.012
normalised cell viability [4]: 1.012 ± 0.0075
normalised cell viability [5]: 1.01 ± 0.0063
normalised cell viability [6]: 1.022 ± 0.0098

O=C(NCc1cccc(O)c1)Nc1nc(-c2ccncc2)cs1
normalised cell viability [1]: 0.994 ± 0.01
normalised cell viability [2]: 0.978 ± 0.021
normalised cell viability [3]: 1.01 ± 0.014
normalised cell viability [4]: 0.971 ± 0.035
normalised cell viability [5]: 0.984 ± 0.0069
normalised cell viability [6]: 0.816 ± 0.054

C=C/C(C)=C/[C@@]1(C)SC(=O)C(C)=C1O [Thiolactomycin]
normalised cell viability [1]: 0.992 ± 0.0056
normalised cell viability [2]: 0.961 ± 0.021
normalised cell viability [3]: 1 ± 0.026
normalised cell viability [4]: 0.848 ± 0.23
normalised cell viability [5]: 0.9883 ± 0.0015
normalised cell viability [6]: 0.998 ± 0.012

C=CCN1CCc2c(cc(O)c(O)c2Cl)C(c2ccccc2)C1 (racemic) [(±)-Chloro-APB hydrobromide]
normalised cell viability [1]: 0.9917 ± 0.0072
normalised cell viability [2]: 1.02 ± 0.01
normalised cell viability [3]: 0.989 ± 0.0061
normalised cell viability [4]: 1 ± 0.011
normalised cell viability [5]: 0.9943 ± 0.0021
normalised cell viability [6]: 0.99467 ± 0.00058

N#C/C(=C\c1ccc(-c2cc(Cl)ccc2Cl)o1)C(=O)Nc1cccc2ncccc12
normalised cell viability [1]: 0.971 ± 0.01
normalised cell viability [2]: 0.978 ± 0.035
normalised cell viability [3]: 0.984 ± 0.018
normalised cell viability [4]: 0.991 ± 0.014
normalised cell viability [5]: 0.9887 ± 0.0078
normalised cell viability [6]: 0.989 ± 0.012

O=C(/C=C/c1cccc(S(=O)(=O)Nc2ccccc2)c1)NO [Belinostat (PXD101)]
normalised cell viability [1]: 0.9767 ± 0.0051
normalised cell viability [2]: 0.0174 ± 0.0036
normalised cell viability [3]: 1.02
normalised cell viability [4]: 0.114 ± 0.0036
normalised cell viability [5]: 0.575 ± 0.067
normalised cell viability [6]: 0.00153 ± 0.00067

O=C(/C=C/C#Cc1cccc(NS(=O)(=O)c2ccccc2)c1)NO [Oxamflatin]
normalised cell viability [1]: 0.974 ± 0.015
normalised cell viability [2]: 0.599 ± 0.44
normalised cell viability [3]: 0.992 ± 0.019
normalised cell viability [4]: 0.901 ± 0.11
normalised cell viability [5]: 0.843 ± 0.17
normalised cell viability [6]: 0.509 ± 0.54

COc1cccc(NC(=O)/C=C/c2ccc(Cl)cc2)c1
normalised cell viability [1]: 0.953 ± 0.015
normalised cell viability [2]: 0.884 ± 0.026
normalised cell viability [3]: 0.992 ± 0.029
normalised cell viability [4]: 0.941 ± 0.023
normalised cell viability [5]: 0.9757 ± 0.0093
normalised cell viability [6]: 0.9683 ± 0.0067

N[C@H](C(=O)O)[C@H]1C[C@@H]1C(=O)O [(2S,1'S,2'S)-2-(carboxycyclopropyl)glycine]
normalised cell viability [1]: 0.99 ± 0.0046
normalised cell viability [2]: 0.979 ± 0.019
normalised cell viability [3]: 0.994 ± 0.0095
normalised cell viability [4]: 0.978 ± 0.015
normalised cell viability [5]: 0.9847 ± 0.0055
normalised cell viability [6]: 0.9883 ± 0.0097

COC(=O)[C@]12CCC(C)(C)C[C@H]1[C@H]1C(=O)C=C3[C@@]4(C)C=C(C#N)C(=O)C(C)(C)[C@@H]4CC[C@@]3(C)[C@]1(C)CC2 [Bardoxolone Methyl]
normalised cell viability [1]: 0.00114 ± 0.00058
normalised cell viability [2]: 1.08 ± 0.01
normalised cell viability [3]: 0.00366 ± 0.0014
normalised cell viability [4]: 1.1 ± 0.015
normalised cell viability [5]: 0.00138 ± 0.00077
normalised cell viability [6]: 0.858 ± 0.022

N.N.N.N.N.N.N.N.N.N.N.N.N.N.O.O.[Cl-].[Cl-].[Cl-].[Cl-].[Cl-].[Cl-].[Ru+4].[Ru+5].[Ru+5] [Ruthenium red]
normalised cell viability [1]: 0.991 ± 0.01
normalised cell viability [2]: 0.974 ± 0.021
normalised cell viability [3]: 1.01 ± 0.027
normalised cell viability [4]: 0.987 ± 0.023
normalised cell viability [5]: 0.995 ± 0.0052
normalised cell viability [6]: 0.973 ± 0.0087

CC(C)(C)NCC(O)COc1cccc2[nH]c(=O)[nH]c12 (racemic)
normalised cell viability [1]: 0.9973 ± 0.0023
normalised cell viability [2]: 0.974 ± 0.014
normalised cell viability [3]: 0.992 ± 0.015
normalised cell viability [4]: 0.988 ± 0.0076
normalised cell viability [5]: 0.9853 ± 0.0067
normalised cell viability [6]: 0.985 ± 0.0053

CC1c2cccc(O)c2C(O)=C2C(=O)C3(O)C(O)=C(C(N)=O)C(=O)C(N(C)C)C3C(O)C21 (stereo not given) [Doxycycline hydrochloride]
normalised cell viability [1]: 1
normalised cell viability [2]: 0.9303 ± 0.0093
normalised cell viability [3]: 0.99 ± 0.014
normalised cell viability [4]: 0.945 ± 0.018
normalised cell viability [5]: 0.9897 ± 0.0067
normalised cell viability [6]: 0.9743 ± 0.006

COC(=O)C(C)(N)Cc1ccc(O)cc1 (racemic) [alpha-Methyl-DL-tyrosine methyl ester hydrochloride]
normalised cell viability [1]: 1.004 ± 0.01
normalised cell viability [2]: 1.01 ± 0.034
normalised cell viability [3]: 1.01 ± 0.023
normalised cell viability [4]: 0.999 ± 0.011
normalised cell viability [5]: 0.9943 ± 0.0057
normalised cell viability [6]: 1.004 ± 0.0098

Cn1c(=O)c(F)c(Nc2ccc(I)cc2F)c2c(=O)n(C[C@@H](O)CO)cnc21
normalised cell viability [1]: 0.641 ± 0.035
normalised cell viability [2]: 0.629 ± 0.043
normalised cell viability [3]: 0.772 ± 0.028
normalised cell viability [4]: 0.757 ± 0.042
normalised cell viability [5]: 0.329 ± 0.013
normalised cell viability [6]: 0.226 ± 0.025

Cc1cc(C(=O)NOCCO)c(Nc2ccc(I)cc2F)n(C)c1=O
normalised cell viability [1]: 0.614 ± 0.018
normalised cell viability [2]: 0.565 ± 0.035
normalised cell viability [3]: 0.66 ± 0.011
normalised cell viability [4]: 0.672 ± 0.037
normalised cell viability [5]: 0.286 ± 0.014
normalised cell viability [6]: 0.279 ± 0.013

CCCNC[C@H](O)COc1ccccc1C(=O)CCc1ccccc1 [(S)-(-)-propafenone hydrochloride]
normalised cell viability [1]: 0.99967 ± 0.00058
normalised cell viability [2]: 0.9747 ± 0.0047
normalised cell viability [3]: 1.02 ± 0.026
normalised cell viability [4]: 1.02 ± 0.015
normalised cell viability [5]: 0.9967 ± 0.0058
normalised cell viability [6]: 0.995 ± 0.005

Cc1nc(C#Cc2ccnc(Cl)c2)c(C)n1-c1ccc(OC(F)(F)F)cc1
normalised cell viability [1]: 0.993 ± 0.021
normalised cell viability [2]: 0.992 ± 0.01
normalised cell viability [3]: 0.983 ± 0.015
normalised cell viability [4]: 0.9747 ± 0.004
normalised cell viability [5]: 1 ± 0.017
normalised cell viability [6]: 1 ± 0.014

O=S(=O)(NCCNCC=Cc1ccc(Br)cc1)c1cccc2cnccc12
normalised cell viability [1]: 0.985 ± 0.012
normalised cell viability [2]: 0.985 ± 0.025
normalised cell viability [3]: 1.03 ± 0.01
normalised cell viability [4]: 1.007 ± 0.0058
normalised cell viability [5]: 1.002 ± 0.0072
normalised cell viability [6]: 0.968 ± 0.016

Cc1ccccc1N1CCN(S(=O)(=O)C[C@]23CC[C@H](C[C@@H]2NC(=O)[C@@H](N)CCS(C)(=O)=O)C3(C)C)CC1 [L-368,899 hydrochloride]
normalised cell viability [1]: 0.99 ± 0.017
normalised cell viability [2]: 0.986 ± 0.024
normalised cell viability [3]: 0.998 ± 0.013
normalised cell viability [4]: 1.01 ± 0.023
normalised cell viability [5]: 0.9847 ± 0.0035
normalised cell viability [6]: 0.9993 ± 0.0095

COC[C@H](NC(=O)c1cnc(C)s1)C(=O)N[C@@H](COC)C(=O)N[C@@H](Cc1ccccc1)C(=O)[C@@]1(C)CO1 [Oprozomib (ONX 0912)]
normalised cell viability [1]: 0.208 ± 0.051
normalised cell viability [2]: 0.0253 ± 0.0081
normalised cell viability [3]: 0.7 ± 0.017
normalised cell viability [4]: 0.301 ± 0.021
normalised cell viability [5]: 0.0106 ± 0.0015
normalised cell viability [6]: 0.00109 ± 0.00065

Nc1ccc(-c2ccc3ncc4ccc(=O)n(-c5cccc(C(F)(F)F)c5)c4c3c2)cn1 [Torin 2]
normalised cell viability [1]: 0.175 ± 0.0021
normalised cell viability [2]: 0.171 ± 0.0032
normalised cell viability [3]: 0.267 ± 0.012
normalised cell viability [4]: 0.299 ± 0.0097
normalised cell viability [5]: 0.0254 ± 0.002
normalised cell viability [6]: 0.0207 ± 0.0023

CCC(=O)N1CCN(c2ccc(-n3c(=O)ccc4cnc5ccc(-c6cnc7ccccc7c6)cc5c43)cc2C(F)(F)F)CC1 [Torin 1]
normalised cell viability [1]: 0.4 ± 0.0087
normalised cell viability [2]: 0.383 ± 0.013
normalised cell viability [3]: 0.532 ± 0.018
normalised cell viability [4]: 0.518 ± 0.022
normalised cell viability [5]: 0.223 ± 0.023
normalised cell viability [6]: 0.286 ± 0.01
